The record followed here is PubChem BioAssay (Tox21).

Where “and” joins values, the source holds several entries; their conditions need not be identical. Identical values can stand only once. Results filed as inconclusive are left out. Where a call stands in place of a potency, no number is given. The source holds several records for some structures; these can differ, active in one and inactive in another. Calls of active or inactive are those of the source. Unless noted, calls follow the shape of the dose curve; as a rule, active = well fitted cell-killing curve with a large enough effect in the repeat runs; inconclusive = weak or mixed curves, or effect the other way; inactive = no such curve, though single readings can be large or run the other way.
Also: nearly all actives have a fitted effect of over 50% in size.
Potency is read from the fitted curve at half-maximal effect.

The first assay is described as follows: qHTS assay to identify small molecule agonists of the endoplasmic reticulum stress response signaling pathway - cell viability counter screen (AID 1159517; calls by dose curve). To be noted: ESRE-bla HeLa viability, CellTiter-Glo luminescence, 5 h; series mostly up to 61 µM. Put shortly:
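In parallel with the ESRE reporter read, cytotoxicity was scored by CellTiter-Glo luminescence (30 min, room temperature) on HeLa ESRE-bla cells dosed for 5 hr.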
In the case of `O=C1CC(=O)NC(=O)N1`, the Potency result was “inactive”.
On to `CC(C)[N+](C)(CCC(C(N)=O)(c1ccccc1)c1ccccc1)C(C)C`, for which the Potency entry was “inactive”.
Consider `S=C=S`, for which the Potency entry was “inactive”.
Still for that read-out and setting: the result for `Cn1c(CCCC(=O)O)nc2cc(N(CCCl)CCCl)ccc21` reads “inactive”; that for `CCSC(=O)Cl`, “inactive”.
On the same count and under the same terms, the same measure for `CC(C)(C)c1cc(O)ccc1O`: “inactive”; for `CCC(C)(C#N)N=NC(C)(C#N)CC` (stereo not given): “inactive”; for `O=C(Cl)C(Cl)Cl`: “inactive”.
Take `COP(=O)(OC)O/C(C)=C/C(=O)N(C)C`: the Potency result is “inactive”.
Consider `CON(C)C(=O)Nc1ccc(Br)c(Cl)c1`, for which the Potency result is “inactive”.
For `COc1ccc(C=O)cc1O`, the Potency entry is “inactive”.
Still for that read-out and setting: the same measure for `CCOC(=O)C(Cl)Cc1cc(-n2nc(C)n(C(F)F)c2=O)c(F)cc1Cl` (stereo not given): “inactive”; for `CCN[C@@H](C)Cc1ccccc1`: “inactive”.
On to `O=C1C2CC=CCC2C(=O)N1SC(Cl)(Cl)Cl` (stereo not given), for which the Potency entry was “inactive”.
Turning to `O=C(Cl)C(Cl)(Cl)Cl`, the Potency result is “inactive”.
Same read-out and setting: the result for `CCN(CCO)CCn1c(Cc2ccccc2)nc2c1c(=O)n(C)c(=O)n2C` reads “inactive”; that for `CCOC(=O)C(SP(=S)(OC)OC)c1ccccc1` (stereo not given), “inactive”; that for `CCOC(=O)NC(C)(C)Cc1ccc(Cl)cc1`, “inactive”.
The same measure, in the same setting: the result for `C=CCc1cc(OC)c2c(c1)OCO2` reads “inactive”; that for `CN1COCN(Cc2cnc(Cl)s2)/C1=N\[N+](=O)[O-]`, “inactive”; that for `NC(=O)CS(=O)C(c1ccccc1)c1ccccc1` (stereo not given), “inactive”.
Regarding `CCCCCCCCSC(=O)Oc1cc(Cl)nnc1-c1ccccc1`, the Potency entry was “inactive”.
Still for that read-out and setting: the result for `C1CN2CCC1CC2` reads “inactive”; that for `ClC1=C(Cl)C2(Cl)C(CBr)CC1(Cl)C2(Cl)Cl` (stereo not given), 54.9 µM (active) and inactive; that for `CCC1(c2ccccc2)C(=O)N(COC)C(=O)N(COC)C1=O`, “inactive”.
As to `NNC(N)=O`, the Potency entry was “inactive”.
Turning to `Cc1cccc2sc3nncn3c12`, the Potency entry is “inactive”.
Consider `C/C(=N\NC(=O)Nc1cc(F)cc(F)c1)c1ncccc1C(=O)O`, for which the Potency result is “inactive”.
With `CNC(=O)O/N=C(/CSC)C(C)(C)C`, the Potency result was “inactive”.
Same read-out and setting: the result for `COC(=O)c1ccc(CBr)cc1` reads “inactive”; that for `CCN(CC)C1CCCCC1`, “inactive”.
For `CC(C)(N)Cc1ccccc1Cl`, the Potency result is “inactive”.
For `CC#Cc1cc(C)nc(Nc2ccccc2)n1`, the Potency result is “inactive”.
The same measure, in the same setting: the result for `CON(C)C(=O)Nc1ccc(Br)cc1` reads “inactive”.
Regarding `CC1NCCOC1c1ccccc1` (stereo not given), the Potency result is “inactive”.

A short description of a further assay: qHTS assay to identify small molecule antagonists of the retinoid-related orphan receptor gamma (ROR-gamma) signaling pathway - cell viability counter screen (AID 1159520). The conditions noted are these: Tet-on RORgamma CHO cells viability, ATP luminescence, 16 h; series mostly up to 92.4 µM. Summed up:
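Tet-on ROR gamma CHO cells were given compounds for 2 hr, then doxycycline hyclate at 1 uM final, and incubated 16 hr at 37 C. Viability was measured as ATP content by CellTiter-Glo luminescence.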
(In general: In qHTS, concentration-response curves come from the screen itself.)
On to `O=C1CC(=O)NC(=O)N1`, for which the Potency result is “inactive”.
With `CC(C)[N+](C)(CCC(C(N)=O)(c1ccccc1)c1ccccc1)C(C)C`, the Potency entry was “inactive”.
As to `S=C=S`, the Potency result is “inactive”.
As to `Cn1c(CCCC(=O)O)nc2cc(N(CCCl)CCCl)ccc21`, the Potency result is “inactive”.
Still for that read-out and setting: the result for `CCSC(=O)Cl` reads “inactive”; that for `CC(C)(C)c1cc(O)ccc1O`, “inactive”; that for `CCC(C)(C#N)N=NC(C)(C#N)CC` (stereo not given), “inactive”.
Take `O=C(Cl)C(Cl)Cl`: the Potency result is “inactive”.
In the case of `COP(=O)(OC)O/C(C)=C/C(=O)N(C)C`, the Potency entry is “inactive”.
For the compound `CON(C)C(=O)Nc1ccc(Br)c(Cl)c1`, the Potency entry was “inactive”.
Take `COc1ccc(C=O)cc1O`: the Potency result is “inactive”.
For `CCOC(=O)C(Cl)Cc1cc(-n2nc(C)n(C(F)F)c2=O)c(F)cc1Cl` (stereo not given), the Potency entry was “inactive”.
Take `CCN[C@@H](C)Cc1ccccc1`: the Potency entry was “inactive”.
For the compound `O=C1C2CC=CCC2C(=O)N1SC(Cl)(Cl)Cl` (stereo not given), the Potency entry was “inactive and 1.9 µM (active)”.
In the case of `O=C(Cl)C(Cl)(Cl)Cl`, the Potency entry was “inactive”.
Regarding `CCN(CCO)CCn1c(Cc2ccccc2)nc2c1c(=O)n(C)c(=O)n2C`, the Potency result was “inactive”.
Still for that read-out and setting: the result for `CCOC(=O)C(SP(=S)(OC)OC)c1ccccc1` (stereo not given) reads “inactive”; that for `CCOC(=O)NC(C)(C)Cc1ccc(Cl)cc1`, “inactive”.
On to `C=CCc1cc(OC)c2c(c1)OCO2`, for which the Potency result was “inactive”.
In the case of `CN1COCN(Cc2cnc(Cl)s2)/C1=N\[N+](=O)[O-]`, the Potency result was “inactive”.
Still for that read-out and setting: the same measure for `NC(=O)CS(=O)C(c1ccccc1)c1ccccc1` (stereo not given): “inactive”; for `CCCCCCCCSC(=O)Oc1cc(Cl)nnc1-c1ccccc1`: “inactive”; for `C1CN2CCC1CC2`: “inactive”.
Take `ClC1=C(Cl)C2(Cl)C(CBr)CC1(Cl)C2(Cl)Cl` (stereo not given): the Potency entry was “inactive”.
`CCC1(c2ccccc2)C(=O)N(COC)C(=O)N(COC)C1=O`: the Potency entry was “inactive”.
On to `NNC(N)=O`, for which the Potency result was “inactive”.
On to `Cc1cccc2sc3nncn3c12`, for which the Potency result is “inactive”.
On to `C/C(=N\NC(=O)Nc1cc(F)cc(F)c1)c1ncccc1C(=O)O`, for which the Potency entry is “inactive”.
The same measure, in the same setting: the same measure for `CNC(=O)O/N=C(/CSC)C(C)(C)C`: “inactive”; for `COC(=O)c1ccc(CBr)cc1`: “inactive”; for `CCN(CC)C1CCCCC1`: “inactive”.
For the compound `CC(C)(N)Cc1ccccc1Cl`, the Potency entry was “inactive”.
Regarding `CC#Cc1cc(C)nc(Nc2ccccc2)n1`, the Potency entry is “inactive”.
As to `CON(C)C(=O)Nc1ccc(Br)cc1`, the Potency result was “inactive”.
Still for that read-out and setting: the same measure for `CC1NCCOC1c1ccccc1` (stereo not given): “inactive”.
